Measurements as given in PubChem BioAssay AID1159580 (chemical genetic matrix, 2015).
Out of some 5,500 compounds screened, about 2,000 (36%) were called active. About 18% were inconclusive and are not listed. Rule as the data show it: active = normalized growth mostly below about 0.91 (no sharp cut-off); inconclusive = no clear call, values can overlap the other calls; inactive = mostly above about 0.92. The list shows a part of the results.

Test: chemical genetic growth profiling, strain panel (AID 1159580);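 also: tested at 20 µM; growth read once vehicle control cultures reached saturation at 30 °C; 1 = growth at the plate median or of vehicle wells; lower values mean less growth of the strain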
Conditions: growth OD
[1] = S. cerevisiae deletion strains, locus YDL101C, strain DUN1, hits give low values
[2] = S. cerevisiae deletion strains, locus YHR030C, strain SLT2, hits give low values

Measured: normalized growth

Clc1cccc(Cl)c1CSC1=NCCCN1C1CCCCC1
inactive: S. cerevisiae deletion strains, locus YAL013W, strain DEP1, hits give low values 0.999 | S. cerevisiae deletion strains, locus YBR229C, strain ROT2, hits give low values 1 | [1] 1 | S. cerevisiae deletion strains, locus YDR150W, strain NUM1, hits give low values 0.993 | S. cerevisiae deletion strains, locus YEL061C, strain CIN8, hits give low values 0.973 | S. cerevisiae deletion strains, locus YGR078C, strain PAC10, hits give low values 1 | S. cerevisiae deletion strains, locus YGR229C, strain SMI1, hits give low values 1 | [2] 0.967 | S. cerevisiae deletion strains, locus YHR087W, strain rtc3, hits give low values 1.01 | S. cerevisiae deletion strains, locus YJL187C, strain SWE1, hits give low values 1.01 | S. cerevisiae deletion strains, locus YJR043C, strain POL32, hits give low values 1 | S. cerevisiae deletion strains, locus YJR075W, strain HOC1, hits give low values 1.03 | S. cerevisiae deletion strains, locus YLR039C, strain RIC1, hits give low values 1 | S. cerevisiae deletion strains, locus YLR058C, strain SHM2 (second series), hits give low values 0.993 | S. cerevisiae deletion strains, locus YLR085C, strain ARP6, hits give low values 0.987 | S. cerevisiae deletion strains, locus YLR262C, strain YPT6, hits give low values 1.01 | S. cerevisiae deletion strains, locus YML094W, strain GIM5, hits give low values 0.988 | S. cerevisiae deletion strains, locus YMR219W, strain ESC1, hits give low values 0.994 | S. cerevisiae deletion strains, locus YMR263W, strain SAP30, hits give low values 1.01 | S. cerevisiae deletion strains, locus YNL153C, strain GIM3, hits give low values 0.985 | S. cerevisiae deletion strains, locus YNL298W, strain CLA4 (second series), hits give low values 0.998 | S. cerevisiae deletion strains, locus YNL322C, strain KRE1, hits give low values 1 | S. cerevisiae deletion strains, locus YNR030W, strain Alg12, hits give low values 0.975 | S. cerevisiae deletion strains, locus YOL006C, strain TOP1, hits give low values 0.986 | S. cerevisiae deletion strains, locus YPL055C, strain LGE1, hits give low values 1.05 | S. cerevisiae deletion strains, locus YPL241C, strain CIN2, hits give low values 0.992 | S. cerevisiae deletion strains, locus YPR135W, strain CTF4, hits give low values 1.09 | S. cerevisiae strains, strain wild type, hits give low values 1

N#CC(C#N)=C(SCc1c(Cl)cccc1Cl)SCc1c(Cl)cccc1Cl
inactive: S. cerevisiae deletion strains, locus YAR019C, strain CDC15, hits give low values 0.997 | S. cerevisiae deletion strains, locus YBL105C, strain PKC1, hits give low values 0.981 | S. cerevisiae deletion strains, locus YBR135W, strain CKS1, hits give low values 0.992 | S. cerevisiae deletion strains, locus YBR136W, strain MEC1, hits give low values 0.988 | S. cerevisiae deletion strains, locus YBR160W, strain CDC28, hits give low values 0.996 | S. cerevisiae deletion strains, locus YDL017W, strain CDC7, hits give low values 0.989 | S. cerevisiae deletion strains, locus YDL028C, strain MPS1, hits give low values 0.993 | [1] 0.988 | S. cerevisiae deletion strains, locus YDL108W, strain KIN28, hits give low values 0.989 | S. cerevisiae deletion strains, locus YDL132W, strain cdc53, hits give low values 0.984 | S. cerevisiae deletion strains, locus YDL214C, strain PRR2, hits give low values 0.996 | S. cerevisiae deletion strains, locus YDR052C, strain DBF4, hits give low values 0.99 | S. cerevisiae deletion strains, locus YDR054C, strain cdc34, hits give low values 0.977 | S. cerevisiae deletion strains, locus YDR226W, strain ADK1, hits give low values 0.981 | S. cerevisiae deletion strains, locus YDR477W, strain SNF1, hits give low values 0.993 | S. cerevisiae deletion strains, locus YER123W, strain YCK3, hits give low values 0.999 | S. cerevisiae deletion strains, locus YER133W, strain GLC7, hits give low values 0.995 | S. cerevisiae deletion strains, locus YFL009W, strain cdc4, hits give low values 0.981 | S. cerevisiae deletion strains, locus YFL029C, strain CAK1, hits give low values 0.986 | S. cerevisiae deletion strains, locus YFR003C, strain YPI1, hits give low values 0.99 | S. cerevisiae deletion strains, locus YFR019W, strain FAB1, hits give low values 0.979 | S. cerevisiae deletion strains, locus YFR028C, strain CDC14, hits give low values 0.993 | S. cerevisiae deletion strains, locus YGR040W, strain KSS1, hits give low values 0.993 | S. cerevisiae deletion strains, locus YGR052W, strain FMP48, hits give low values 1.03 | S. cerevisiae deletion strains, locus YGR092W, strain DBF2, hits give low values 0.982 | [2] 0.925 | S. cerevisiae deletion strains, locus YHR079C, strain IRE1, hits give low values 0.93 | S. cerevisiae deletion strains, locus YHR082C, strain KSP1, hits give low values 1.11 | S. cerevisiae deletion strains, locus YHR205W, strain SCH9, hits give low values 0.859 | S. cerevisiae deletion strains, locus YIL147C, strain SLN1, hits give low values 0.992 | S. cerevisiae deletion strains, locus YJL095W, strain BCK1, hits give low values 0.969 | S. cerevisiae deletion strains, locus YJL128C, strain PBS2, hits give low values 0.993 | S. cerevisiae deletion strains, locus YJL157C, strain FAR1, hits give low values 0.989 | S. cerevisiae deletion strains, locus YJR016C, strain ILV3, hits give low values 0.991 | S. cerevisiae deletion strains, locus YJR066W, strain TOR1 (second series), hits give low values 1 | S. cerevisiae deletion strains, locus YJR066W, strain TOR1, hits give low values 1.09 | S. cerevisiae deletion strains, locus YKL048C, strain ELM1, hits give low values 0.954 | S. cerevisiae deletion strains, locus YKL067W, strain YNK1, hits give low values 0.995 | S. cerevisiae deletion strains, locus YKL101W, strain HSL1, hits give low values 0.981 | S. cerevisiae deletion strains, locus YKL193C, strain SDS22, hits give low values 0.987 | S. cerevisiae deletion strains, locus YKL203C, strain TOR2, hits give low values 1.08 | S. cerevisiae deletion strains, locus YLR113W, strain HOG1, hits give low values 0.95 | S. cerevisiae deletion strains, locus YLR133W, strain CKI1, hits give low values 0.991 | S. cerevisiae deletion strains, locus YLR403W, strain SFP1, hits give low values 0.937 | S. cerevisiae deletion strains, locus YML070W, strain DAK1, hits give low values 0.998 | S. cerevisiae deletion strains, locus YMR001C, strain CDC5, hits give low values 0.985 | S. cerevisiae deletion strains, locus YMR205C, strain PFK2 (second series), hits give low values 0.996 | S. cerevisiae deletion strains, locus YMR277W, strain FCP1, hits give low values 0.994 | S. cerevisiae deletion strains, locus YNL006W, strain LST8, hits give low values 0.997 | S. cerevisiae deletion strains, locus YNL020C, strain ARK1, hits give low values 0.987 | S. cerevisiae deletion strains, locus YNL161W, strain CBK1, hits give low values 0.983 | S. cerevisiae deletion strains, locus YNL183C, strain NPR1, hits give low values 1.1 | S. cerevisiae deletion strains, locus YNL207W, strain RIO2, hits give low values 0.987 | S. cerevisiae deletion strains, locus YNL222W, strain SSU72, hits give low values 0.987 | S. cerevisiae deletion strains, locus YNL307C, strain MCK1 (second series), hits give low values 0.989 | S. cerevisiae deletion strains, locus YOL078W, strain AVO1, hits give low values 0.993 | S. cerevisiae deletion strains, locus YOL136C, strain PFK27, hits give low values 0.988 | S. cerevisiae deletion strains, locus YOR061W, strain CKA2, hits give low values 0.995 | S. cerevisiae deletion strains, locus YOR119C, strain RIO1, hits give low values 1.08 | S. cerevisiae deletion strains, locus YOR231W, strain MKK1, hits give low values 1.01 | S. cerevisiae deletion strains, locus YOR329C, strain SCD5, hits give low values 0.986 | S. cerevisiae deletion strains, locus YPL031C, strain PHO85, hits give low values 0.989 | S. cerevisiae deletion strains, locus YPL153C, strain RAD53, hits give low values 1.01 | S. cerevisiae deletion strains, locus YPL204W, strain HRR25, hits give low values 1 | S. cerevisiae deletion strains, locus YPL209C, strain IPL1, hits give low values 0.987 | S. cerevisiae deletion strains, locus YPL256C, strain CLN2, hits give low values 0.946 | S. cerevisiae deletion strains, locus YPR025C, strain CCL1, hits give low values 0.996 | S. cerevisiae deletion strains, locus YPR106W, strain ISR1, hits give low values 0.998 | S. cerevisiae deletion strains, locus YPR111W, strain DBF20, hits give low values 0.988 | S. cerevisiae deletion strains, strain NNK1, hits give low values 0.996 | S. cerevisiae deletion strains, strain TSCII, hits give low values 0.993
